The source of these data is PubChem BioAssay (NCI).

Compounds without any hit were thinned out: in the full panel of roughly 83,000, 20% have a hit.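 A percent growth of 40 corresponds to 60% growth inhibition; 0 means no net growth; -100 means all cells died. Active threshold: below 10.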 A number with no mark means an inactive call. The source made the active and inactive calls.

The test system of the first assay is 786-0 renal. In words: NCI-60 one-dose screen, 48 h (100 = growth as untreated, 0 = no growth, -100 = all killed). Conditions: 10 µM unless noted.
On to `COc1cc(NCc2ccccc2O)c2ncccc2c1`, for which the growth was 69.5%.
Consider `Cc1ccc(C2=C/C(=C/c3ccc(Br)cc3)C(=O)N2CCc2ccc(S(N)(=O)=O)cc2)cc1`, for which the growth was 97.1%.
Consider `Nc1nc(Nc2ccccc2)c2ncn(Cc3ccc4c(c3)OCO4)c2n1`, for which the growth was 54.8%.
As for `O=C(CCCSc1nc(-c2ccccc2)cc(-c2ccccc2)n1)NO`, the growth was 7.15% (active).
For `FC(F)(F)c1ccc2c(c1)Sc1ccccc1N2`, the growth is 89.6%.
Regarding `O=C1NC(=O)C(Cc2ccccc2)(Cc2ccccc2)N1`, the growth is 90.9%.
Turning to `C=C(C)[C@@H]1CC[C@]2(C(=O)N3CCN(C)CC3)CC[C@]3(C)[C@H](CC[C@@H]4[C@@]5(C)C/C(=C/c6ccncc6)[C@H](O)C(C)(C)[C@@H]5CC[C@]43C)[C@@H]12`, the growth is -90.8% [100 µM] (active).
For the compound `C[C@@H](NC(=O)[C@@H](CC(=O)N1CCC(N2CCCCC2)CC1)N1C(=O)[C@@H](N2C(=O)OC[C@@H]2c2ccccc2)[C@H]1/C=C/c1cccc(Cl)c1)c1ccccc1`, the growth was 65%.
Same read-out and setting: with `N#C/C(=C(/O)CCCO)c1nc2ccccc2c(=O)[nH]1` the figure was 102%.
Same read-out and setting: the same measure for `Cn1cc(-c2nnc(-c3cn(C)c4ncc(Br)cc34)s2)c2cc(Br)ccc21`: 93.5%.
On to `CC1(C)CC[C@]2(C(=O)OC(=O)[C@]34CCC(C)(C)C[C@@H]3C3=CC[C@@H]5[C@@]6(C)CCC(=O)C(C)(C)[C@@H]6CC[C@@]5(C)[C@]3(C)CC4)CC[C@]3(C)C(=CC[C@@H]4[C@@]5(C)CCC(=O)C(C)(C)[C@@H]5CC[C@]43C)[C@H]2C1`, for which the growth is 64.1% [100 µM].
On the same count and under the same terms, the same measure for `Cn1cc(-c2noc(-c3cn(C)c4ncc(Br)cc34)n2)c2cc(Cl)ccc21`: 53.7%.
The same measure, in the same setting: with `CCc1cccc(Cl)c1` the figure was 105%.
For `c1cc2ccc3cc2cc1CNCCN1CCNCc2ccc4ccc(cc4c2)CNCCN(CCNC3)CCNCc2ccc3ccc(cc3c2)CNCC1`, the growth was 89.7%.
In the case of `COc1ccc(-c2cc(-c3ccccc3)nc(NCCNc3ccnc4cc(Cl)ccc34)n2)cc1`, the growth is -81.7% (active).
On the same count and under the same terms, with `O=C(N/N=C\c1cc(Cl)ccc1O)N/N=C/c1cc(Cl)ccc1O` the figure was 78%.
With `O=C1Nc2ccccc2/C1=C/C(=O)c1ccc(N2CCCCC2)cc1`, the growth is 98.7%.
The same measure, in the same setting: the same measure for `O=c1c2c3c(sc2n2cnnc2n1Cc1ccccc1)CCCC3`: 100%; for `Cn1c(=O)c(C#N)c(-c2ccco2)n2c(S(=O)(=O)Cc3ccccc3)nnc12`: 81.1%; for `CCCCCn1sc(=O)n(Cc2ccc(CNC(=O)OCc3ccc4cccc(O)c4n3)cc2)c1=O`: -71% (active).
Turning to `O=C(N/N=C/c1ccc([N+](=O)[O-])cc1)c1ccc(Br)o1`, the growth was 91.7%.
Turning to `C=C(C)[C@@H]1CC[C@]2(COCCC#N)CC[C@]3(C)[C@H](CC[C@@H]4[C@@](C)(CCCNCCC#N)[C@H](C(=C)C)CC[C@]43C)[C@@H]12`, the growth was 16.1% [100 µM].
Same read-out and setting: the same measure for `C=C(C)[C@@H]1CC[C@]2(C(=O)OC)CC[C@]3(C)[C@H](CC[C@@H]4[C@@]5(C)CC/C(=N\OCCC(=NCCC#N)NOCCC#N)C(C)(C)[C@@H]5CC[C@]43C)[C@@H]12`: -11.5% [100 µM] (active).

The next assay relates to COLO 205 colon. Described as above. Conditions: 10 µM unless noted.
Turning to `O=C(Nc1cccc2ccccc12)c1cc2ccccc2cc1O`, the growth was 112%.
Still for that read-out and setting: with `COc1cc2c(O)n(CCCN3CCOCC3)c3c4cnc5cccc(c(=O)c3c2cc1OC)c54` the figure was 34.2%; with `C#CCNC(=O)CC[C@@H](C)[C@H]1CC[C@H]2[C@@H]3CC[C@@H]4CC(=O)CC[C@]4(C)[C@H]3CC[C@]12C`, -70.9% [100 µM] (active); with `COc1ccc(NC(=O)Nc2ccc(-c3cccnc3)cc2N2CCC(CO)CC2)cc1`, 70%.
Same read-out and setting: with `CC1(C(=O)O)CCC(N)(C(=O)O)C1(C)C` (stereo not given) the figure was 104%; with `COc1ncc(-c2ccc3nccc(C#CCCCCC(=O)NO)c3c2)cc1NS(=O)(=O)c1ccc(F)cc1F`, -44.5% (active).
On the same count and under the same terms, the same measure for `O=C(O)CC1CCCCC1c1ccccc1` (stereo not given): 113%.
Consider `CC(C)=CC/C=C(/C)[C@H]1CC[C@]2(C)[C@@H]1CC[C@@H]1[C@@]3(C)CCC(=O)NC(C)(C)[C@@H]3CC[C@]12C`, for which the growth was -0.368% [100 µM] (active).
The same measure, in the same setting: with `Cc1nc(Cl)c2c(n1)N(C)c1ccc(Cl)cc1C(C)C2` (stereo not given) the figure was 97.3%.
Regarding `Cc1ccc(N)c(O)c1`, the growth was 132%.
Take `Nc1ccc(Cl)c([N+](=O)[O-])c1`: the growth was 107%.
`O=[N+]([O-])c1cccc(N=NNc2cccc([N+](=O)[O-])c2)c1`: the growth was 113%.
As to `C=C(C)[C@@H]1CC[C@]2(C)[C@H](CC[C@@H]3[C@@H]([C@@](C)(O)CCC=C(C)C)CC[C@]32C)[C@@]1(C)CCC(=O)N1CCN(C)CC1`, the growth was -80.8% [100 µM] (active).
Same read-out and setting: with `Cn1cc(-c2noc(C(=O)c3cn(C)c4ncc(Br)cc34)n2)c2ccccc21` the figure was 107%; with `COc1cc(NCc2ccccc2O)c2ncccc2c1`, 96.9%.
On the same count and under the same terms, the same measure for `Cc1ccc(C2=C/C(=C/c3ccc(Br)cc3)C(=O)N2CCc2ccc(S(N)(=O)=O)cc2)cc1`: 115%; for `Nc1nc(Nc2ccccc2)c2ncn(Cc3ccc4c(c3)OCO4)c2n1`: 47%; for `O=C(CCCSc1nc(-c2ccccc2)cc(-c2ccccc2)n1)NO`: -14% (active).
Still for that read-out and setting: the same measure for `FC(F)(F)c1ccc2c(c1)Sc1ccccc1N2`: 110%; for `O=C1NC(=O)C(Cc2ccccc2)(Cc2ccccc2)N1`: 107%.
As to `C=C(C)[C@@H]1CC[C@]2(C(=O)N3CCN(C)CC3)CC[C@]3(C)[C@H](CC[C@@H]4[C@@]5(C)C/C(=C/c6ccncc6)[C@H](O)C(C)(C)[C@@H]5CC[C@]43C)[C@@H]12`, the growth is -74.8% [100 µM] (active).
With `C[C@@H](NC(=O)[C@@H](CC(=O)N1CCC(N2CCCCC2)CC1)N1C(=O)[C@@H](N2C(=O)OC[C@@H]2c2ccccc2)[C@H]1/C=C/c1cccc(Cl)c1)c1ccccc1`, the growth is -54.6% (active).
Consider `N#C/C(=C(/O)CCCO)c1nc2ccccc2c(=O)[nH]1`, for which the growth was 130%.
Same read-out and setting: with `Cn1cc(-c2nnc(-c3cn(C)c4ncc(Br)cc34)s2)c2cc(Br)ccc21` the figure was 105%; with `CC1(C)CC[C@]2(C(=O)OC(=O)[C@]34CCC(C)(C)C[C@@H]3C3=CC[C@@H]5[C@@]6(C)CCC(=O)C(C)(C)[C@@H]6CC[C@@]5(C)[C@]3(C)CC4)CC[C@]3(C)C(=CC[C@@H]4[C@@]5(C)CCC(=O)C(C)(C)[C@@H]5CC[C@]43C)[C@H]2C1`, 88.6% [100 µM].
Same read-out and setting: the same measure for `Cn1cc(-c2noc(-c3cn(C)c4ncc(Br)cc34)n2)c2cc(Cl)ccc21`: 66.4%; for `CCc1cccc(Cl)c1`: 117%; for `c1cc2ccc3cc2cc1CNCCN1CCNCc2ccc4ccc(cc4c2)CNCCN(CCNC3)CCNCc2ccc3ccc(cc3c2)CNCC1`: -32.7% (active).
Same read-out and setting: the same measure for `COc1ccc(-c2cc(-c3ccccc3)nc(NCCNc3ccnc4cc(Cl)ccc34)n2)cc1`: -80.8% (active); for `O=C(N/N=C\c1cc(Cl)ccc1O)N/N=C/c1cc(Cl)ccc1O`: 46.3%.
In the case of `O=C1Nc2ccccc2/C1=C/C(=O)c1ccc(N2CCCCC2)cc1`, the growth is 74.6%.
As for `O=c1c2c3c(sc2n2cnnc2n1Cc1ccccc1)CCCC3`, the growth is 83.3%.
The same measure, in the same setting: the same measure for `Cn1c(=O)c(C#N)c(-c2ccco2)n2c(S(=O)(=O)Cc3ccccc3)nnc12`: 111%; for `CCCCCn1sc(=O)n(Cc2ccc(CNC(=O)OCc3ccc4cccc(O)c4n3)cc2)c1=O`: -45.2% (active).
The same measure, in the same setting: the same measure for `O=C(N/N=C/c1ccc([N+](=O)[O-])cc1)c1ccc(Br)o1`: 116%; for `C=C(C)[C@@H]1CC[C@]2(COCCC#N)CC[C@]3(C)[C@H](CC[C@@H]4[C@@](C)(CCCNCCC#N)[C@H](C(=C)C)CC[C@]43C)[C@@H]12`: 11.3% [100 µM]; for `C=C(C)[C@@H]1CC[C@]2(C(=O)OC)CC[C@]3(C)[C@H](CC[C@@H]4[C@@]5(C)CC/C(=N\OCCC(=NCCC#N)NOCCC#N)C(C)(C)[C@@H]5CC[C@]43C)[C@@H]12`: 17.6% [100 µM].
